C8 TRAIL sens: sensitizes caspase-8 expressing cells to TRAIL; 360,000 tested, 1% active; inhibition (viability loss, TRAIL sensitization), % at 10 µM; AID 624354; NB7+C8 cells + TRAIL, ATPlite viability luminescence;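 active = compounds causing at least 50% loss of cell viability in the single-dose screen, relative to plate controls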
CF NFkB block: inhibitors of cystic fibrosis induced NF-kB | KKLEB NF-kB-GFP reporter, PAF-induced, GFP fluorescence overnight | inhibition, % at 5 µM | 360,000 tested, 0.86% active;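 active = at least 50% inhibition at 5 µM, scaled per plate between neutral and stimulator controls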;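 also: PAF is a Pseudomonas aeruginosa culture filtrate used as stimulus; plate controls were PAF-stimulated DMSO wells for no effect and unstimulated DMSO wells for full effect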
Peg3 prom inh-1: reduces Peg3 promoter-driven luciferase expression in HeLa | AID 588405 | 360,000 tested, 1.7% active | HeLa PEG-Prom luciferase reporter, luminescence, overnight | inhibition, % at 20 µM;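 active = inhibition of at least 50% at 20 µM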
PPC-1+TRAIL kill: PPC-1 cancer cell killing with TRAIL present. PPC-1 cells + TRAIL, ATPLite viability luminescence. cell killing (% activity), % at 4 µM or 5 µM. 220,000 tested, 0.41% active;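 active = cell killing above 50% in the first pass at 4 µM, then a duplicate retest at 5 µM averaging 50% or more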;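 also: plate controls were cells with TRAIL plus DMSO for no effect and medium-only wells lacking cells for full effect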
KKLEB cytotox: reduces viability of KKLEB cystic fibrosis airway cells; KKLEB CF airway cells viability, ATPlite luminescence, overnight; hits give low values; cells stimulated with P. aeruginosa culture filtrate; activity change (cytotoxicity), % at 5 µM; 360,000 tested, 0.36% active;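 active = corrected activity change at or below -50% at 5 µM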
HIF-2a inh: inhibitors of HIF-2a; 786-0 RCC cells HIF-2a reporter, luciferase luminescence, overnight; inhibition, % at 18.8 µM; 360,000 tested, 0.72% active;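 active = inhibition of the luminescence signal of 40% or more relative to plate controls, in a single-dose primary screen at 18.75 µM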
Peg3 prom inh-2: Peg3 promoter inhibition confirmation. HeLa PEG-Prom luciferase reporter, luminescence, overnight. 1,300 tested, 84% active. AID 602417. inhibition, % at 20 µM. shares compounds with Peg3 prom inh-1;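 active = at 20 µM dose, 40% or more inhibition averaged across four replicates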
CF NFkB conf: confirmation of cystic fibrosis induced NF-kB inhibitors. shares compounds with CF NFkB block. inhibition, % at 5 µM. KKLEB CF airway cells, PAF-induced NF-kB-GFP fluorescence, overnight. AID 602472. 1,300 tested, 64% active; in the data active = inhibition above about 40%;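 also: stimulus PAF is a Pseudomonas aeruginosa filtrate and not platelet activating factor; plate controls were DMSO wells with stimulus for no effect and unstimulated DMSO wells for full effect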
Mdm2 MdmX conf: Mdm2/MdmX (human) interaction inhibition, confirmed; shares compounds with HIF-2a inh; SaOS-2 split-luciferase Mdm2/MdmX complementation, luminescence; inhibition, % at 8 µM; 740 tested, 99% active;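 active = mean inhibition of the luminescence signal across two replicates at or above 26 percent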
Target sequence (O15151 whole entry, looked up): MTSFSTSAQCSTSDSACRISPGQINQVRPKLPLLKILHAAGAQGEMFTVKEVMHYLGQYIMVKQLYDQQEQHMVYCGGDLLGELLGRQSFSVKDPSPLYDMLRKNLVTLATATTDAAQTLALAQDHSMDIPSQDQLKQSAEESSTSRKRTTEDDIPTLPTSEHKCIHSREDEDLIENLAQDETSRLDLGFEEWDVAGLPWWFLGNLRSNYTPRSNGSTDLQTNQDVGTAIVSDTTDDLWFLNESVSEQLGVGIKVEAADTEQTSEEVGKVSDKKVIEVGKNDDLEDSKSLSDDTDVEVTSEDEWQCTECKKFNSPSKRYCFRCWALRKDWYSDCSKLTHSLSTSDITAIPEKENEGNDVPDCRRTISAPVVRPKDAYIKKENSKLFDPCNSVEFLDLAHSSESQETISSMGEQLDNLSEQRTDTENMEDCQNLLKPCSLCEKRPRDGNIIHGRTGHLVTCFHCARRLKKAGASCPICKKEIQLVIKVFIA
Target sequence (Q00987 whole entry, looked up): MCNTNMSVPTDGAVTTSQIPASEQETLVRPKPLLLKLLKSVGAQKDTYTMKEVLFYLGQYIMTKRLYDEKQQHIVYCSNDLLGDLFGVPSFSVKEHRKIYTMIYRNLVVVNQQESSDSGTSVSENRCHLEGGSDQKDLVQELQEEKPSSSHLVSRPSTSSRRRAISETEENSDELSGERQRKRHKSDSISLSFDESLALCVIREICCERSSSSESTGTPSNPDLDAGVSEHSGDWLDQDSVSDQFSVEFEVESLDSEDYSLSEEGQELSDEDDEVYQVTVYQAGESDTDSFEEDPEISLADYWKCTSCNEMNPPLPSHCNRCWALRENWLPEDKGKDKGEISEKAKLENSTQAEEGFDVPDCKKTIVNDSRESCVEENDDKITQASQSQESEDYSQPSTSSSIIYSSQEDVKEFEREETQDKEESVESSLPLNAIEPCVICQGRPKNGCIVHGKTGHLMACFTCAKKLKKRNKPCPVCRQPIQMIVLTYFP
HIF-2a conf: confirmation of HIF-2a inhibitors; shares compounds with HIF-2a inh; 786-0 RCC cells, HIF-2a luciferase reporter luminescence, overnight; inhibition, % at 18.8 µM; 1,800 tested, 56% active; AID 651580;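 active = mean inhibition across four replicates of at least 40 percent at the single tested concentration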
HIF-1a cs: inhibits HIF-1a reporter, a counter-screen for HIF-2a inhibitors. 1,800 tested, 72% active. inhibition, % at 18.8 µM. AID 651589. MiaPaCa-2 HIF-1a luciferase reporter, desferoxamine, overnight. shares compounds with HIF-2a inh;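 active = mean inhibition of the reporter signal across four replicates at the single tested dose of 50% or more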
* = called active by the depositor; · = no result given. This is a sample that favours compounds with a hit; in the whole collection about 3.1% have one here.

SMILES | C8 TRAIL sens | CF NFkB block | Peg3 prom inh-1 | PPC-1+TRAIL kill | KKLEB cytotox | HIF-2a inh | Peg3 prom inh-2 | HIF-2a conf | HIF-1a cs | others
Cc1cccc(C)c1NC(=O)C(CCc1ccccc1)n1c(=O)c(-c2ccccc2)nc2ccccc21 (configuration not stated) | 6 | · | · | · | · | 21 | · | · | ·
O=C(/C=C/c1cc(Br)ccc1O)c1ccco1 | 26 | 94* | 107* | 10 | -2 | 94* | 99* | 46* | 102*
CN(C)S(=O)(=O)c1cccc(NC(=O)CSc2cccc3cccnc23)c1 | 10 | -11 | 102* | · | 2 | 66* | 93* | 75* | -15
OC(Cc1ccccc1Br)c1ncc(-c2cccc(C(F)(F)F)c2)[nH]1 (configuration not stated) | 17 | 18 | 41 | · | -9 | -8 | · | · | ·
NS(=O)(=O)c1ccc(CCNC(=O)COC(=O)C2CCN(c3ccc(C(F)(F)F)cn3)CC2)cc1 | 5 | 11 | -11 | · | 0 | 1 | · | · | ·
O=C(NCCCN1CCCC1=O)c1sc2ccccc2c1Cl | 9 | -19 | -89 | · | -3 | -125 | · | · | ·
Cc1ccc(C2=NCCn3nc4cc([N+](=O)[O-])ccc4c32)cc1 | -21 | 2 | -39 | · | -13 | -56 | · | · | ·
S=C(NN=Cc1ccccn1)N(Cc1ccccn1)Cc1ccccn1 | 7 | 0 | 18 | · | 2 | -99 | · | · | ·
O=C(Nc1ccc(F)cc1F)C1CCCN(c2ncnc3c2nc2n3CCCCC2)C1 (configuration not stated) | 20 | -2 | 28 | · | -23 | 19 | · | · | ·
NC(=O)c1nsc(C(=O)N(c2ccccc2F)C(C(=O)NCc2ccc(F)cc2)c2ccc(O)cc2)c1N (configuration not stated) | 7 | 94* | 58* | · | -34 | 19 | 60* | · | · | CF NFkB conf=108*
Cc1cccc(CN2C(=O)/C(=C\c3ccc(C(=O)NCCN4CCOCC4)cc3)Sc3ccccc32)c1 | 21 | 82* | 92* | · | 5 | 9 | 92* | · | · | CF NFkB conf=-16
Cc1nc(N2CCN(c3ccccn3)CC2)c2c(C)c(C(=O)Nc3ccc(F)cc3F)sc2n1 | 9 | 6 | 26 | · | -20 | -13 | · | · | ·
CCCCCN(C(=O)CCC(=O)OCC(=O)N1CCCC(C)C1)c1c(N)n(CCCC)c(=O)[nH]c1=O (configuration not stated) | -9 | -20 | 6 | · | 8 | 8 | · | · | ·
O=C(NN=Cc1cc(Cl)ccc1[N+](=O)[O-])c1ccco1 | -2 | -5 | -80 | · | 17 | -100 | · | · | ·
COc1ccc(-n2nc(C(=O)NCC(=O)Nc3cc(OC)c(OC)c(OC)c3)c3ccccc3c2=O)cc1OC | 24 | 83* | 55* | · | -26 | 6 | 44* | · | · | CF NFkB conf=90*
Cc1cc(C(=O)Nc2cccc(C(=O)O)c2)oc1C | 22 | 6 | 82* | 42 | -3 | 81* | 52* | 78* | -15
Cc1cc(=O)oc2cc(OCC(=O)c3ccc4c(c3)NC(=O)CO4)ccc12 | -51 | 0 | 53* | 12 | -4 | -2 | 5 | · | ·
COc1ccc2sc(N(CCCN(C)C)C(=O)c3ccc(S(=O)(=O)N4CCc5ccccc5C4)cc3)nc2c1 | 93* | 74* | 101* | · | -98* | 82* | 98* | 32 | 106* | Mdm2 MdmX conf=95*
Cc1nn(C(C)(C)C)c(C)c1/C=N/OC(=O)Nc1ccc(Cl)c(Cl)c1 | -4 | 8 | 106* | -10 | -8 | 94* | 97* | 98* | 100*
CC1=CC(=C2C(=O)c3ccccc3C2=O)C=C(C)O1 | 26 | -47 | -172 | 14 | 14 | -225 | · | · | ·
S=C(NN=C(c1ccccc1)c1ccccn1)N(Cc1ccccn1)Cc1ccccn1 | 12 | 39 | 106* | · | -22 | 49* | 101* | 68* | 100*
COC(=O)[C@]12CCCCC=C1N(Cc1ccco1)C(=O)[C@H](CC(=O)NCCCN1CCCC1=O)C2 | 20 | · | · | · | · | 8 | · | · | ·
O=C(O)c1ccc(N/N=C/c2ccc(OC(=O)c3ccccc3Cl)cc2)cc1 | -5 | 13 | 64* | 20 | 1 | 81* | 58* | 84* | 80*
O=C(NN=C(c1ccccc1)c1ccccn1)c1ccccc1 | 7 | -21 | 47 | · | 8 | 8 | · | · | ·
COc1cc(Br)cc(/C=C/c2ccc3cccc(O)c3n2)c1O | 28 | -13 | 2 | · | 9 | -91 | · | · | ·
SMILES | C8 TRAIL sens | CF NFkB block | Peg3 prom inh-1 | PPC-1+TRAIL kill | KKLEB cytotox | HIF-2a inh | Peg3 prom inh-2 | HIF-2a conf | HIF-1a cs | others
N#CC(C#N)=C1C=CC=CN1/C(=C\c1ccco1)C(=O)c1ccc(Br)cc1 | 10 | 79* | 111* | 5 | -46 | 92* | 98* | 98* | 105* | CF NFkB conf=24
CCOC(=O)c1c(SCCN2CCCCC2)n(-c2ccccc2)c(=S)n(-c2ccccc2)c1=O | 48 | 7 | 108* | · | -8 | 87* | 99* | 68* | 101*
COc1ccc(Cl)cc1NC(=O)CN(C)C1CCS(=O)(=O)C1 (configuration not stated) | -6 | 10 | -5 | · | -11 | 8 | · | · | ·
CC(=O)c1cccc(-c2csc3ncnc(Sc4nnnn4C)c23)c1 | 10 | 71* | 87* | · | -5 | 49* | 85* | 44* | 99* | CF NFkB conf=28
CCCCN(CC)C(=O)CSc1nc2n[nH]c(C)c2c(=N)n1-c1cccc(C)c1 | -2 | -6 | 53* | 12 | -4 | 43* | 43* | 10 | 61*
O=C(NCCc1ccccc1F)c1ccc2c(c1)OCCO2 | 92* | 2 | 106* | · | -26 | 91* | 93* | 96* | 101* | Mdm2 MdmX conf=96*
CC(=O)OCC1OC(n2c(-c3ccc(Cl)cc3)ccc(C#N)c2=S)C(OC(C)=O)C(OC(C)=O)C1OC(C)=O (configuration not stated) | 0 | -28 | -71 | · | 19 | -76 | · | · | ·
CC(=O)N1CCCC(c2cc(C(=O)Nc3ccccc3)no2)C1 (configuration not stated) | 43 | -26 | 65* | · | -8 | 72* | 73* | 82* | 60*
CN(C)c1nc2c(N)ncnc2n1C1OC(CO)C(O)C1O (configuration not stated) | 10 | 9 | 5 | · | -2 | 10 | · | · | ·
Cc1ccc(C(=O)Nc2nc(=O)n(C(=O)c3ccccc3Cl)s2)cc1 | -5 | -19 | -137 | 12 | 12 | -198 | · | · | ·

Screening data deposited in PubChem BioAssay by Sanford-Burnham Center for Chemical Genomics.
